# PubChem BioAssay (Tox21)
# Results filed as inconclusive are left out. Where a call stands in place of a potency, no number is given. Activity calls are given as the source filed them. Unless noted, the call rests on the fitted dose curve; in most records, active means well fitted curve in the direction sought with a large enough effect in the repeat runs; inconclusive means weak or mixed curves; inactive means no such curve, though single readings can be large; an effect the other way counts as inactive or inconclusive.
# How the values were obtained:
# [1] = qHTS assay to identify small molecule antagonists of the peroxisome proliferator-activated receptor gamma (PPARg) signaling pathway - cell viability counter screen (AID 743194); further: nearly all actives have a fitted effect of over 55% in size
# Outline: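 Cytotoxicity counter screen in PPARg-bla HEK293H cells, same wells as reporter assay. Compounds plus 50 nM rosiglitazone (final) for 17 h at 37 C, then viability read by CellTiter-Glo luminescence.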
# [2] = qHTS assay for small molecule agonists of the antioxidant response element (ARE) signaling pathway - cell viability counter screen (AID 743203; calls by dose curve; further: nearly all actives have a fitted effect of over 55% in size; further: potency means the concentration at half of the fitted maximal effect)
# Outline: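 CellSensor ARE-bla HepG2 cells, 2,000 per well, rested 5 hrs at 37C/5% CO2, then exposed to compound in DMSO for 16 hrs; viability read as CellTiter-Glo luminescence after 30 min at room temperature, in the reporter wells.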
# [3] = qHTS assay for small molecule activators of the heat shock response signaling pathway - cell viability counter screen (AID 743209); further: nearly all actives have a fitted effect of over 50% in size
# Outline: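 CellSensor HSE-bla HeLa cells, plated overnight at 37 C/5% CO2, were exposed to compounds in DMSO for 5 h at 37 C. Viability was then read in the same wells by CellTiter-Glo luminescence after 30 min at room temperature.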
# [4] = qHTS assay for small molecule activators of the heat shock response signaling pathway (AID 743210; active means well fitted activation curve with a large enough effect in the signal ratio in the repeat runs, with a control signal flat, not every such curve was filed as active; the % refers to the signal ratio;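 further: HeLa cells with beta-lactamase reporter driven by heat shock elements; series mostly up to about 63 µM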)
# Outline: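 Quantitative high-throughput format using an engineered HeLa line in which heat shock response elements drive beta-lactamase; after 5 h with compound, cells received a B/G FRET substrate and fluorescence was read.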
# [5] = qHTS assay to identify small molecule that activate the aryl hydrocarbon receptor (AhR) signaling pathway - cell viability counter screen (AID 743086); further: nearly all actives have a fitted effect of over 45% in size; further: potency means the concentration at half of the fitted maximal effect
# Outline: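 HepG2-AhR-luc (HG2L7.5c1) cells, 4000/well, treated 24 h at 37 C with compound; viability measured as CellTiter-Fluor fluorescence after 30 min in the same wells as the luciferase read.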
# [6] = qHTS assay for small molecule agonists of the antioxidant response element (ARE) signaling pathway (AID 743202; active means well fitted activation curve with a large enough effect in the signal ratio in the repeat runs, not every such curve was filed as active; the % refers to the signal ratio)
# Outline: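 Agonist mode reporter screen: HepG2 cells with ARE-controlled beta-lactamase are incubated with test compounds for 16 h at 37 C, and beta-lactamase activity is measured as fluorescence of cleaved B/G FRET substrate.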
Compound,Potency [1],Potency [2],Potency [3],Potency [4],Potency [5],Potency [6]
COc1cc2nc(Cl)nc(N)c2cc1OC,inactive,inactive,inactive,inactive,–,–
CN(C)CCN(Cc1ccsc1)c1ccccn1,inactive,inactive,inactive,–,–,–
COc1cc2nc(N3CCN(C(=O)C4COc5ccccc5O4)CC3)nc(N)c2cc1OC (stereo not given),–,29.8 µM (active),inactive,inactive,inactive,–
COc1cc2c(cc1OC)C(C(C(=O)N(CCc1ccc(OC)c(OC)c1OC)CCc1ccc(OC)c(OC)c1OC)c1ccccc1)=NCC2 (stereo not given),inactive,inactive,inactive,inactive,8.41 µM (active),inactive
CCCCCCc1ccc(-c2ccc(C#N)cc2)cc1,inactive,inactive,inactive,inactive,inactive,inactive
Cc1ccc(C(=O)Oc2ccc(C(O)CNC(C)(C)C)cc2OC(=O)c2ccc(C)cc2)cc1 (stereo not given),inactive,–,–,inactive,–,–
